PD-1 reverse act: activators reversing PD-1 mediated T-cell inhibition; AID 2316; primary human CD4 T cells, PD-L1 beads, CellTiter-Glo 96 h; 29,000 tested, under 10 active; activation, % (no concentration beside the values); call rule not given here;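 further: 0% = median vehicle wells and 100% = positive control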
NOMO-1 viab: STK33 inhibitor candidate reducing NOMO-1 cell viability. NOMO-1 AML viability, CellTiter-Glo luminescence, 72 h. inhibition, % (test concentration not listed). hit rate 7.5% among 37,000. AID 2330; in the data active means inhibition above about 80%; inconclusive means no clear call, values can overlap the other calls
Hedgehog inh: Sonic Hedgehog pathway inhibition; AID 2313; hit rate 2.1% among 22,000; inhibition, % (concentration not given with the values); Shh-LIGHT2 Gli-luciferase reporter, 30 h;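 active means mean inhibition across valid replicates above about 65%, limit read from the data; inconclusive means mean under the limit, yet half or more replicates past it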;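 further: pathway switched on by Shh-conditioned medium diluted 1 in 25 in low serum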
MITF inhib: inhibitors of MITF; TRPM1 promoter luciferase, luminescence, 24 h; inhibition, % (no concentration beside the values); hit rate 0.28% among 37,000; in the data active means inhibition above about 85%; inconclusive means no clear call, values can overlap the other calls; inactive means below about 68%;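 further: human melanocyte line stably carrying TRPM1 promoter luciferase reporter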
Starred values were filed as active, the others as inactive; u = inconclusive; x = no result given. An excerpt weighted towards active compounds, which were near 8.1% of everything screened.

SMILES	PD-1 reverse act	NOMO-1 viab	Hedgehog inh	MITF inhib
Cc1sc(N)nc1C12CC3CC(CC(C3)C1)C2	-1	105*	24	10
Cc1cc(O)c2c(c1)C(=O)C13C(C2=O)C(=O)C2C(O)C1C1C(O)C3C(=O)C3C(=O)c4c(O)cc(C)cc4C(=O)C321 (centres undefined)	-1	110*	-29	72
CCn1c(SCC(=O)Nc2cccc(C(=O)O)c2)nnc1-c1ccc(Cl)cc1Cl	2	31	x	-19
Cc1ccc(S(=O)(=O)Nc2ccc3c(c2)CC(=O)N([C@@H](C)CO)C[C@@H](C)[C@@H](CN(C)CC2CCCCC2)O3)cc1	-1	97*	16	-6
COc1ccc(CN(C)C[C@H]2Oc3ccc(NS(=O)(=O)c4ccc(OC)cc4)cc3C(=O)N([C@H](C)CO)C[C@@H]2C)cc1	x	14	6	-2
CCOC(=O)c1cc(NC(=O)CSc2nc3ccccc3s2)ccc1Cl	1	-4	x	18
CC(=O)OC(C)(C)/C=C/C(=O)[C@](C)(O)[C@H]1C(O)C[C@@]2(C)[C@@H]3CC=C4[C@@H](C=C(O[C@@H]5O[C@H](CO)[C@@H](O)[C@H](O)[C@H]5O)C(=O)C4(C)C)[C@]3(C)C(=O)C[C@]12C (some centres undefined)	0	117*	19	-3
C[C@H](CO)N1C[C@H](C)[C@H](CN(C)Cc2ccc(C(=O)Nc3ccccc3N)cc2)Oc2c(NS(=O)(=O)c3cccs3)cccc2C1=O	1	88*	x	6
C[C@@H]1CN([C@H](C)CO)C(=O)Cc2cc(NC(=O)Cc3cn(C)c4ccccc34)ccc2O[C@@H]1CN(C)Cc1ccc(Oc2ccccc2)cc1	-9	116*	31	21
C[C@@H]1CN([C@@H](C)CO)C(=O)c2cccc(NC(=O)NC3CCCCC3)c2O[C@@H]1CN(C)C(=O)Nc1ccc(C(F)(F)F)cc1	-5	94*	-7	10
C[C@H](CO)N1C[C@H](C)[C@H](CN(C)Cc2ccccc2)Oc2ccc(NC(=O)Cc3cn(C)c4ccccc34)cc2C1=O	0	12	2	11
C[C@H](CO)N1C[C@H](C)[C@H](CN(C)Cc2ccc(C(=O)Nc3ccccc3N)cc2)Oc2ccc(NS(=O)(=O)c3ccccc3)cc2C1=O	-1	109*	x	-5
COc1cc(CCc2cc(OC)c(C)cc2OC)c(OC)cc1C	0	40	-17	22
C[C@H]1CN([C@@H](C)CO)C(=O)c2cccc(NC(=O)c3ccc(-c4nccs4)cc3)c2O[C@@H]1CN(C)Cc1ccc(-c2ccccc2)cc1	x	u	22	30
C[C@@H]1CN([C@@H](C)CO)C(=O)c2cccc(NC(=O)Nc3ccc4c(c3)OCO4)c2O[C@H]1CN(C)Cc1ccc(C(=O)O)cc1	1	14	-41	-49
Cc1ccc(C)c(NC(=O)CSc2nc(-c3ccccc3)cc(C(F)(F)F)n2)c1	x	27	x	-2
C[C@@H]1CN([C@H](C)CO)C(=O)c2cccc(NS(=O)(=O)c3ccc(Cl)cc3)c2O[C@@H]1CN(C)Cc1ccc(C(=O)Nc2ccccc2N)cc1	-3	126*	x	0
COc1cc(CO)c(CC(=O)NN)cc1OC	0	-3	8	16
Cc1ccc(CN(CC(=O)O)S(=O)(=O)c2ccc(Br)cc2)cc1	2	-8	x	-30
C[C@@H]1CN([C@@H](C)CO)C(=O)c2cc(NC(=O)Nc3cccc4ccccc34)ccc2O[C@@H]1CN(C)Cc1ccc(Cl)c(Cl)c1	-4	93*	x	27
C[C@H]1CN([C@@H](C)CO)C(=O)Cc2cc(NC(=O)Nc3cccc4ccccc34)ccc2O[C@@H]1CN(C)Cc1ccccc1	2	50	9	18
C[C@H]1CN([C@@H](C)CO)C(=O)c2cccc(NC(=O)CCCCCC(=O)Nc3ccccc3N)c2O[C@@H]1CN(C)Cc1ccc2c(c1)OCO2	1	121*	x	52
CN(C)/C=N/n1cnc2sc3c(c2c1=O)CCCC3	0	4	x	0
CCn1c2ccccc2c2cc(NC(=O)CN(C)S(=O)(=O)c3ccccc3)ccc21	x	42	x	28
COc1ccc(NC(=O)CN(c2ccc(F)c(Cl)c2)S(C)(=O)=O)c(OC)c1	0	25	x	-6
SMILES	PD-1 reverse act	NOMO-1 viab	Hedgehog inh	MITF inhib
COc1ccc(OC)c(S(=O)(=O)Nc2ccc(O)c3ccccc23)c1	-13	127*	x	70
CC(C)NC(=O)N(C)C[C@H]1Oc2c(NC(=O)NC3CCCCC3)cccc2C(=O)N([C@H](C)CO)C[C@H]1C	0	-7	69*	2
COc1cc(=O)oc(C(C)C(C)O)c1CO (centres undefined)	0	-5	11	4
C[C@H]1CN([C@@H](C)CO)C(=O)Cc2cc(NS(=O)(=O)c3cccs3)ccc2O[C@H]1CN(C)Cc1ccc(-c2ccccc2)cc1	-2	115*	-10	16
CC(C)c1c(O)ccc2c1CCC1C(C)(C)CCC[C@]21C (some centres undefined)	x	109*	u	106*
C[C@H]1CN([C@@H](C)CO)C(=O)c2cc(NC(=O)Nc3ccc(C(F)(F)F)cc3)ccc2O[C@H]1CN(C)S(=O)(=O)c1ccccc1	-1	97*	x	17
CCCCc1ccc(NC(=O)N=S2CCN(c3ncc(C(F)(F)F)cc3Cl)CC2)cc1	0	26	1	-15
CC(C)NC(=O)Nc1ccc2c(c1)CC(=O)N([C@H](C)CO)C[C@@H](C)[C@@H](CN(C)Cc1ccc(-c3ccccc3)cc1)O2	-3	82*	9	12
COc1ccc(C(=O)CC2(O)C(=O)N(Cc3ccccc3)c3ccc(Br)cc32)cc1[N+](=O)[O-] (centres undefined)	-15	111*	x	37
CCC(C)C(O)C(C)(O)/C=C/C1=CC2=C(Cl)C(=O)C(C)(O)C(OC(C)=O)C2CO1 (centres undefined)	-1	120*	-11	28
C[C@H](CO)N1C[C@H](C)[C@@H](CN(C)CC2CCCCC2)Oc2c(NC(=O)NC3CCCCC3)cccc2C1=O	x	54	6	9
C[C@H](CO)N1C[C@H](C)[C@H](CN(C)C(=O)Nc2ccc(C(F)(F)F)cc2)Oc2ccc(NC(=O)Nc3cccc4ccccc34)cc2CC1=O	x	46	5	19
C[C@H]1CN([C@@H](C)CO)C(=O)c2cc(NC(=O)Nc3ccccc3)ccc2O[C@@H]1CN(C)Cc1ccc(Cl)c(Cl)c1	1	18	x	-2
COC(=O)c1c(NC(=O)COc2ccccc2C(C)C)sc2c1CCCC2	0	12	x	-3
COc1cc(OC)c(C(O)C(C)O)cc1OC (centres undefined)	2	90*	-1	2
COc1ccc(-c2nc3cc(NC(=O)COc4ccc([N+](=O)[O-])cc4)ccc3o2)cc1Cl	0	22	x	37
S=c1nc(C23CC4CC(CC(C4)C2)C3)[nH][nH]1	3	-1	34	-9
COc1ccc(C(Nc2cccc(C)n2)c2ccc3ccc(C)nc3c2O)c(OC)c1OC (centres undefined)	-13	96*	x	11
COc1ccc(-n2c(=S)[nH]c3cc(C(=O)NC4CCCC(C)C4C)ccc3c2=O)c(OC)c1 (centres undefined)	0	87*	0	38
C[C@@H]1CN([C@H](C)CO)C(=O)c2cccc(NC(=O)Nc3ccc(C(F)(F)F)cc3)c2O[C@@H]1CN(C)CC1CCCCC1	-5	58	-41	-6
C[C@@H]1CN([C@@H](C)CO)C(=O)c2cccc(NC(=O)Nc3ccccc3)c2O[C@@H]1CN(C)Cc1ccccc1	0	17	19	-25
Cc1ccc(S(=O)(=O)N(C)C[C@@H]2Oc3ccc(NC(=O)Nc4ccc(C(F)(F)F)cc4)cc3CC(=O)N([C@H](C)CO)C[C@@H]2C)cc1	-3	126*	56	34
C[C@H](CO)N1C[C@H](C)[C@H](CN(C)Cc2ccncc2)Oc2ccc(NC(=O)Cc3ccccc3)cc2C1=O	x	98*	x	3

Screening data (PubChem)
